Experimental data from PubChem BioAssay (Tox21).
“And” between values parts separate entries of the source, which are not always exact repeats. Identical values can stand only once. Records with an inconclusive call do not appear. Some structures have more than one record in an assay (separate samples or runs), and their calls can disagree. The source made the active and inactive calls. Unless noted, calls come from the whole dose curve; as a rule, active = well fitted curve in the direction sought with a large enough effect in the repeat runs; inconclusive = weak or mixed curves; inactive = no such curve, though single readings can be large; an effect the other way counts as inactive or inconclusive.

Columns and labels:
[1] = target: Thyrotropin receptor (Homo sapiens) (UniProt P16473); assay: qHTS assay to identify small molecule agonists of the thyroid stimulating hormone receptor (TSHR) signaling pathway (AID 1224843; calls by dose curve; note: nearly all actives have a fitted effect of over 45% in size)
Thyrotropin receptor (Homo sapiens), sequence (P16473 whole entry, looked up): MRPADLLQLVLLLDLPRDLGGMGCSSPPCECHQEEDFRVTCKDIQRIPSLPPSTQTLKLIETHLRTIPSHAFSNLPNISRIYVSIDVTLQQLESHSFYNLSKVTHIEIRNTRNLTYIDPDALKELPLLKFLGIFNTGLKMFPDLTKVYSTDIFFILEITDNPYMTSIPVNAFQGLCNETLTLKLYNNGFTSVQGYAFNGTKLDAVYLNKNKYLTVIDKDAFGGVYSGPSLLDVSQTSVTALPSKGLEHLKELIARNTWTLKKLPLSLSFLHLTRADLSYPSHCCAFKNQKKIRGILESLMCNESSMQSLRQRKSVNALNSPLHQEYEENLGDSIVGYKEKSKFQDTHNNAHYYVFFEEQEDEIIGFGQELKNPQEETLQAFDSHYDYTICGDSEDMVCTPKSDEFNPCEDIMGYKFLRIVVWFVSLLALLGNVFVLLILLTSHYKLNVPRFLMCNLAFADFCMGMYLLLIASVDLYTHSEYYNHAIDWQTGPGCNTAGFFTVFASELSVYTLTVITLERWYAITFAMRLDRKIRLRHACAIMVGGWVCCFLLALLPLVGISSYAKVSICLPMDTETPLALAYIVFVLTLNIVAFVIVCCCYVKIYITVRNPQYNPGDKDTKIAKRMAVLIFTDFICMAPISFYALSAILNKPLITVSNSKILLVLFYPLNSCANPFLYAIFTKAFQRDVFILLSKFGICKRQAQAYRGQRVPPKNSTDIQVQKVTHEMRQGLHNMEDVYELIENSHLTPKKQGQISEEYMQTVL
How it was run: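 Cell line HEK293 with TSHR; density 800/well. Exposure 30 min RT. Readout HTRF cAMP (cAMP-d2/anti-cAMP-cryptate), 1 h RT before reading.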

[2] = qHTS assay to identify small molecule agonists of the hypoxia (HIF-1) signaling pathway - cell viability counter screen (AID 1224844; calls by dose curve; note: nearly all actives have a fitted effect of over 50% in size)
How it was run: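 ME-180 HRE-bla cells, 2,000/well, 0.5% dialyzed FBS; 5 hr settle, 17 hr compound at 37C/5% CO2; CCF4-AM reporter read first, then CellTiter-Glo luminescence after 30 min RT.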

[3] = qHTS assay to identify small molecule agonists of H2AX (AID 1224845; active = well fitted activation curve with a large enough effect in the signal ratio in the repeat runs, not every such curve was filed as active; the % refers to the signal ratio)
How it was run: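 Wild-type CHO-K1 cells plated overnight, then exposed 3 hr at 37C to compounds at 15 concentrations (0.76% DMSO). Lysed, then HTRF anti-pH2AX(S139)-cryptate/anti-H2AX-d2 detection after 24 hr at room temperature; emissions 665 and 620 nm.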

[4] = qHTS assay to identify small molecule agonists of the hypoxia (HIF-1) signaling pathway (AID 1224846; active = well fitted activation curve with a large enough effect in the signal ratio in the repeat runs, not every such curve was filed as active; the % refers to the signal ratio)
How it was run: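 Cell line: CellSensor HRE-bla ME-180; 2,000 cells/well; 0.5% dialyzed FBS; 5 h preincubation; DMSO compound pin transfer; 17 h, 37C, 5% CO2; CCF4-AM added; bla FRET signal scored for activation.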

[5] = qHTS RealTime-Glo MT Cell Viability Assay in HepG2 cells - 24 hour (AID 1224867); note: nearly all actives have a fitted effect of over 50% in size
How it was run: (§1)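 qHTS, HepG2, 600 cells/well, RealTime-Glo (NanoLuc + prosubstrate) added with cells; 5 h preincubation; DMSO compound addition; 37 C; luminescence at 0/8/16/24/32/40 h.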

[6] = qHTS RealTime-Glo MT Cell Viability Assay in HEK293 cells - 32 hour (AID 1224868); note: nearly all actives have a fitted effect of over 50% in size; note: potency is the fitted concentration of half-maximal effect
How it was run: (§2)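 Assay medium contained NanoLuc luciferase plus cell-permeant prosubstrate, added with HEK293 cells at 600 cells/well. After 5 h at 37 C/5% CO2 compounds were added; plates stayed at 37 C for 40 h with serial luminescence reads.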

[7] = A CellTox Green Cytotoxicity Assay to monitor cytotoxicity in HEK293 cells - 0 hour (AID 1224869); note: nearly all actives have a fitted effect of over 50% in size
How it was run: (§3)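 Nonlytic real-time cytotoxicity: HEK293 + CellTox Green reagent plated, 5 h preincubation, pintool compound addition (23 nL in DMSO), 37 C for 40 h, fluorescence measured at successive time points.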

[8] = qHTS RealTime-Glo MT Cell Viability Assay in HepG2 cells - 40 hour (AID 1224870); note: nearly all actives have a fitted effect of over 50% in size
How it was run: (§4)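 HepG2 cells mixed with RealTime-Glo MT reagents (NanoLuc plus cell-permeant prosubstrate) were seeded at 600 cells/well, incubated 5 h at 37 C/5% CO2, then pinned with compounds in DMSO; nonlytic luminescence tracked viability during 40 h treatment.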

[9] = A CellTox Green Cytotoxicity Assay to monitor cytotoxicity in HEK293 cells - 40 hour (AID 1224871); note: nearly all actives have a fitted effect of over 45% in size
How it was run: as §3

[10] = qHTS RealTime-Glo MT Cell Viability Assay in HEK293 cells - 16 hour (AID 1224872); note: nearly all actives have a fitted effect of over 50% in size; note: potency is the fitted concentration of half-maximal effect
How it was run: as §2

[11] = qHTS RealTime-Glo MT Cell Viability Assay in HepG2 cells - 8 hour (AID 1224873); note: nearly all actives have a fitted effect of over 55% in size
How it was run: as §4

[12] = qHTS RealTime-Glo MT Cell Viability Assay in HEK293 cells - 40 hour (AID 1224874); conditions: RealTime-Glo luminescence; max response: stronger effect = lower value; note: nearly all actives have a fitted effect of over 50% in size; note: potency is the fitted concentration of half-maximal effect
How it was run: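 Cells were seeded together with NanoLuc luciferase and a prosubstrate that viable cells reduce to a luciferase substrate. After a 5 h incubation at 37 C/5% CO2, compounds were added and luminescence was measured repeatedly during 40 h of treatment.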

[13] = A CellTox Green Cytotoxicity Assay to monitor cytotoxicity in HEK293 cells - 24 hour (AID 1224875); note: series mostly up to about 77 µM; nearly all actives have a fitted effect of over 45% in size
How it was run: as §3

[14] = A CellTox Green Cytotoxicity Assay to monitor cytotoxicity in HepG2 cells - 16 hour (AID 1224876); note: nearly all actives have a fitted effect of over 45% in size
How it was run: (§5)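 Read-out is fluorescence of a cyanine dye excluded from live cells that stains DNA of dead HepG2 cells, with signal proportional to cytotoxicity. Plates were read at 0, 8, 16, 24, 32 and 40 h after compound addition.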

[15] = qHTS RealTime-Glo MT Cell Viability Assay in HepG2 cells - 32 hour (AID 1224877); note: nearly all actives have a fitted effect of over 55% in size
How it was run: as §1

[16] = A CellTox Green Cytotoxicity Assay to monitor cytotoxicity in HepG2 cells - 24 hour (AID 1224878); note: nearly all actives have a fitted effect of over 45% in size
How it was run: as §5

[17] = A CellTox Green Cytotoxicity Assay to monitor cytotoxicity in HepG2 cells - 40 hour (AID 1224879); note: nearly all actives have a fitted effect of over 40% in size
How it was run: as §5

[18] = qHTS assay to identify small molecule agonists of H2AX - cell viability counter screen (AID 1224847; calls by dose curve; note: top concentration of the series differs between compounds; nearly all actives have a fitted effect of over 30% in size)
How it was run: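 CHO-K1 cells plated overnight at 37C, then exposed 3 h at 37C to compounds at 15 concentrations (0.76% DMSO final). Viability by CellTiter-Glo luminescence after 30 min at room temperature.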

[19] = qHTS assay to identify small molecule antagonists of the estrogen related receptor (ERR) signaling pathway from Tox21 library (AID 1224848); note: nearly all actives have a fitted effect of over 50% in size
How it was run: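 Screening used an ERR reporter line supplied by NTP, exposed for 18 h at 37 C to library compounds delivered in DMSO. Signal was luciferase luminescence developed with ONE-Glo at room temperature for 30 min.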

[20] = qHTS assay to identify small molecule agonists of the estrogen related receptor (ERR) signaling pathway from Tox21 library (AID 1224849; calls by dose curve; note: nearly all actives have a fitted effect of over 15% in size)
How it was run: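 ERR cells, 6 h pre-incubation 37 C/5% CO2; cpd in DMSO pinned; 18 h 37 C; ONE-Glo added, 30 min RT; luminescence read. Agonist mode, qHTS.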
% is set by controls: 0 for no effect and ±100 for the full control effect.

CC(=O)OCCOC(C)=O
inactive: outcome [1] | outcome [2] | outcome [3] | outcome [4] | Potency [5] | Potency [6] | outcome [7] | outcome [8] | Potency [9] | Potency [10] | Potency [11] | max response [12] -0.882% and 2.01% | Potency [13] | outcome [14] | outcome [15] | Potency [16] | Potency [17]

NCCNCCN
inactive: outcome [2] | outcome [3] | outcome [4] | outcome [18] | outcome [19] | outcome [20] | Potency [5] | Potency [6] | outcome [7] | outcome [8] | Potency [9] | Potency [10] | Potency [11] | max response [12] -1.22% and 0.475% | Potency [13] | outcome [14] | outcome [15] | Potency [16] | Potency [17]

C[C@]12CCC(=O)C=C1CC[C@@H]1[C@@H]2[C@@H](O)C[C@@]2(C)[C@H]1CC[C@]2(O)C(=O)CO
inactive: outcome [1] | outcome [2] | outcome [3] | outcome [18] | outcome [7] | Potency [9] | Potency [13] | outcome [14] | Potency [16] | Potency [17]

O=c1[nH]cnc2[nH]ncc12
inactive: outcome [2] | outcome [3] | outcome [18] | Potency [5] | Potency [6] | outcome [7] | outcome [8] | Potency [9] | Potency [10] | Potency [11] | max response [12] -0.951% and 0.0063% | Potency [13] | outcome [14] | outcome [15] | Potency [16] | Potency [17]

CC(=O)OC1CC(C)OC(C)O1 (configuration not stated)
inactive: outcome [2] | outcome [3] | outcome [4] | outcome [18] | outcome [19] | outcome [20] | Potency [5] | Potency [6] | outcome [7] | outcome [8] | Potency [9] | Potency [10] | Potency [11] | max response [12] 5.08% and 9.58% | Potency [13] | outcome [14] | outcome [15] | Potency [16] | Potency [17]

CN(C)c1ccc(Cc2ccc(N(C)C)cc2)cc1
active: Potency [6] 22 µM and 21.9 µM | Potency [10] 21.9 µM | Potency [12] 19.6 µM and 24.5 µM
inactive: outcome [2] | outcome [3] | outcome [4] | outcome [20] | Potency [5] | outcome [7] | outcome [8] | Potency [9] | Potency [11] | Potency [13] | outcome [14] | outcome [15] | Potency [16] | Potency [17]

CC1(C)S[C@@H]2[C@H](NC(=O)COc3ccccc3)C(=O)N2[C@H]1C(=O)O
inactive: outcome [1] | outcome [2] | outcome [3] | outcome [19] | outcome [20] | Potency [5] | Potency [6] | outcome [7] | Potency [9] | Potency [10] | Potency [11] | max response [12] 0.704% and 1.33% | Potency [13] | outcome [14] | outcome [15] | Potency [16] | Potency [17]

CCCCOC(=O)c1ccc(N)cc1
inactive: outcome [1] | outcome [2] | outcome [3] | Potency [5] | Potency [6] | outcome [7] | outcome [8] | Potency [9] | Potency [10] | Potency [11] | max response [12] 0.814% | Potency [13] | outcome [14] | outcome [15] | Potency [16] | Potency [17]

Cc1ccc(C(C)C)c(O)c1
inactive: outcome [2] | outcome [3] | outcome [4] | outcome [19] | outcome [20] | Potency [5] | Potency [6] | outcome [7] | Potency [9] | Potency [10] | Potency [11] | max response [12] -11.7% and 0.827% | Potency [13] | outcome [14] | outcome [15] | Potency [16] | Potency [17]

CNC(=S)N(C)C
active: Potency [12] 11.6 µM
inactive and 11.6 µM (active): Potency [6]
inactive: outcome [2] | outcome [3] | outcome [4] | outcome [18] | Potency [5] | outcome [7] | outcome [8] | Potency [9] | Potency [10] | Potency [11] | max response [12] 3.02% | Potency [13] | outcome [14] | outcome [15] | Potency [16] | Potency [17]

CC(C)(C#N)c1cc(Cn2cncn2)cc(C(C)(C)C#N)c1
inactive: outcome [2] | outcome [3] | outcome [4] | outcome [18] | outcome [19] | outcome [20] | Potency [5] | Potency [6] | outcome [7] | Potency [9] | Potency [10] | Potency [11] | max response [12] 0.713% and 4.85% | Potency [13] | outcome [14] | outcome [15] | Potency [16] | Potency [17]

CC1(C)OC[C@@H]2O[C@@]3(C(=O)O)OC(C)(C)O[C@H]3[C@@H]2O1
inactive: outcome [1] | outcome [2] | outcome [3] | outcome [4] | Potency [5] | Potency [6] | outcome [7] | Potency [9] | Potency [10] | Potency [11] | max response [12] -6.82% and 4.68% | Potency [13] | outcome [14] | outcome [15] | Potency [16] | Potency [17]

CN/C(=C\[N+](=O)[O-])NCCSCc1csc(CN(C)C)n1
inactive: outcome [1] | outcome [2] | outcome [3] | Potency [5] | Potency [6] | outcome [7] | outcome [8] | Potency [9] | Potency [10] | Potency [11] | max response [12] 2.65% and -4.24% | Potency [13] | outcome [14] | outcome [15] | Potency [16] | Potency [17]

CN1C(=O)CC[C@H]1c1cccnc1
inactive: outcome [1] | outcome [2] | outcome [3] | outcome [18] | Potency [5] | Potency [6] | outcome [7] | Potency [9] | Potency [10] | Potency [11] | max response [12] 1.45% and 7.43% | Potency [13] | outcome [14] | outcome [15] | Potency [16] | Potency [17]
